# Reference: PubChem BioAssay (NCATS)
# Inconclusive results are not listed. Calls of active or inactive are those of the source. Calls come from the whole dose curve; as a rule, active = well fitted cell-killing curve with a large enough effect; inconclusive = small, poorly fitted or top-dose-only effect, or effect the other way; inactive = no such curve, though single readings can be large or run the other way.
# Assay: Viability qHTS for spleen associated tyrosine kinase inhibitor (SYKi) naive MV4-11 cells (AID 1963823); note: nearly all actives have a fitted effect of over 40% in size
# Settings: MV4-11 AML viability, CellTiter-Glo luminescence, 72 h; series mostly up to 45 µM; viability (% of control): at the top concentration
# Outline: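 In this viability screen, compounds acted on SYK inhibitor naive MV4-11 cells for three days (72 hr, 37 C). Remaining viable cells were measured by CellTiter-Glo luminescence following a 10 min room-temperature development.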
# Potency is the fitted concentration of half-maximal effect.
Structure (SMILES),viability (% of control),Potency
COc1cc(C2Oc3c(OC)cc(CCCO)cc3C2CO)ccc1O[C@H]1O[C@H](C)[C@@H](O)[C@H](O)[C@@H]1O (some centres not stated),80.9% [at 17.3 µM] (inactive),
O=c1cc(-c2cccc(O)c2)oc2c(O)c(O)ccc12,,14.6 µM (active)
Nc1ncnc2c1ncn2[C@H]1CCCO1,43.9% (inactive),
C=CC1(C)CC(OC(=O)/C(C)=C\COC(C)=O)C(C(=C)C(=O)O)C(O)C1C(=C)CO (configuration not stated),89.8% [at 17.3 µM] (inactive),
CC(C)(O)C1CCC2(C)C3C(O)C4C(C13)C42CO (configuration not stated),82.4% (inactive),
CC1(C)CC[C@]2(C(=O)O)CC[C@]3(C)C(=CCC4[C@@]5(C)CC[C@H](O[C@@H]6O[C@H](CO)[C@@H](O)[C@H](O)[C@H]6O[C@@H]6O[C@H](CO)[C@@H](O)[C@H](O)[C@H]6O)[C@@](C)(CO)C5CC[C@]43C)[C@@H]2C1 (some centres not stated),85.6% [at 17.3 µM] (inactive),
C=CC1C(O[C@@H]2O[C@H](CO)[C@@H](O)[C@H](O)[C@H]2O)OC=C(C(=O)OC)C1CC(=O)O (some centres not stated),80.1% [at 17.3 µM] (inactive),
CS(=O)(=O)N(CC(=O)NCC1CC1)c1cc(C(F)(F)F)ccc1Cl,78.3% (inactive),
COC(O)(CC(C)C)C1Oc2cc(C)[nH]c(=O)c2O1 (configuration not stated),70.1% (inactive),
COc1cc(/C=C/C(=O)O[C@H]2[C@H](O)[C@@H](CO)O[C@@]2(CO)O[C@H]2O[C@H](COC(=O)c3ccc(O)cc3)[C@@H](O)[C@H](O)[C@H]2O)cc(OC)c1OC,77% [at 17.3 µM] (inactive),
C=CC(=O)Nc1ccc(CN2C(=O)N(c3cc(OC)cc(OC)c3)Cc3cnc(Nc4ccc(N5CCN(C)CC5)cc4)nc32)cc1,,1.16 µM (active)
CC1=C(CCC(C)O[C@@H]2O[C@H](CO)[C@@H](O)[C@H](O)[C@H]2O)C(C)(C)CCC1=O (some centres not stated),84.2% (inactive),
